The results in this text go back to PubChem BioAssay (NCI).

Molecules are shown by their SMILES. The panel holds about 83,000 compounds, 20% with a hit somewhere; the sample as a whole holds those more often.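 Interpretation: 100, growth as untreated; towards 0, rising growth inhibition; 0, no net growth; 0 to -100, cell death. Compounds scoring below 10 were considered active.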 A number with no mark means an inactive call. Calls of active or inactive are those of the source.

This assay has as its system NCI-H460 lung. The assay is described as follows: NCI-60 one-dose screen, 48 h (100 = growth as untreated, 0 = no growth, -100 = all killed). Conditions: 10 µM unless noted. The method, then:
Growth inhibition of the NCI-H460 human Non-Small Cell Lung tumor cell line is measured as a screen for anti-cancer activity. Cells are grown in 96 well plates and exposed to the test compound for 48 hours. Compounds are tested at a single concentration, which is 10^-5 M for most compounds. The reported endpoint is percent growth (GI% or GIPRCNT), where numbers from 0 - 100% represent growth inhibition, and numbers from -100% - 0 represent cell death. For example, a value of 40 represents 60% growth inhibition. A value of 0 means no net growth occurred over the course of the experiment. A value of -40 indicates 40% of cells at the beginning of the experiment died by the end of the experiment. A value of -100 means all cells are dead at the end of the experiment.
NCI-60 Human Tumor Cell Lines Screen was performed using the standard one-dose NCI protocol, which is described in more detail at https://dtp.cancer.gov/discovery_development/nci-60/default.htm.
Compounds with GIPRCNT values below 10 were considered active. Activity score was based on GIPRCNT using the following formula: […]
Score is 0 for GIPRCNT values of 100 or above, 50 for GIPRCNT values of 0, and 100 for GIPRCNT values of -100.
As to `C=C(C)[C@@H]1CC[C@]2(C(=O)n3ccnc3)CC[C@]3(C)[C@H](CC[C@@H]4[C@@]5(C)CCCNC(C)(C)[C@@H]5CC[C@]43C)[C@@H]12`, the growth was -71.8% (active). As for `CCc1c(C(=O)N[C@@H](C(=O)OCc2ccccc2)C(C)O)[nH]c2ccc(Cl)cc12` (stereo not given in full), the growth is 13.8%. In the case of `COc1ccc(C(=S)c2cc(OC)c(OC)c(OC)c2)cc1OC(=O)CCl` it was 7.23% (active); in that of `COc1cc(-c2csc(NC(=O)Nc3cc(Cl)cc(Cl)c3)n2)cc(OC)c1OC`, -61.6% (active). Consider `CCCCC1=c2c([nH]c3ccc(OC)cc23)=NC2C=CC=NC12` (stereo not given), for which the growth is 80.7%.

Take `O=C(CCCC(=O)Nc1ccc(-n2nnc3cc(Cl)c(Cl)cc32)cc1)Nc1ccc(-n2nnc3cc(Cl)c(Cl)cc32)cc1`: the growth was 14.9%. With `COc1cc(C2=NN(c3ccccc3)C(c3cccc(Nc4ccnc5cc(C(F)(F)F)ccc45)c3)C2)cc(OC)c1OC` (stereo not given) the figure was 96.2%; with `N#CCNc1ccc(C(=O)O)cc1`, 103%. With `CC(C)NS(=O)(=O)c1cccc(-c2ccc3c(=O)n(CCCN)c4c(c3c2)C(=O)c2ccccc2-4)c1` the figure was 102%; with `COc1ccc(C2=NN(c3ccc(S(N)(=O)=O)cc3)C(c3ccc(Cl)cc3)C2)c(O)c1` (stereo not given), 45%. In the case of `COc1cc(NCC(=O)Nc2cc(Nc3cccc(C(F)(F)F)c3)ncn2)c(Cl)c(OC)c1Cl` it was 103%; in that of `COc1cc(NC(=O)Nc2cnc(Nc3ccc(N4CCOCC4)cc3)nc2Oc2ccc(F)cc2)cc(OC)c1`, 54.1%; in that of `CC(=O)[C@@H]1CC[C@]2(C(=O)O)CC[C@]3(C)[C@H](CC[C@@H]4[C@@]5(C)Cc6c([nH]c7ccccc67)C(C)(C)[C@@H]5CC[C@]43C)[C@@H]12`, 44.9%. In the case of `Nc1cc(N)nc(SCC(=O)O)n1`, the growth is 106%. On to `CCOC(=O)c1ccc(Nc2ncnc3ccc(NC(=O)c4ccccc4)cc23)cc1`, for which the growth was 95.5%.

Consider `S=c1ssnc1-c1cc2ccccc2o1`, for which the growth is 70%. With `C1=CC2=CC=C3C=CC=C4C(c5nc6c7ccccc7c7ccccc7c6[nH]5)=CC(=C1)C2C34` (stereo not given) the figure was 98.9%. With `C/C(=N\NC(=O)c1ccncc1)c1ccc(N)cc1` the figure was 99.3%. With `C[C@H]1[C@H](C)CC[C@]2(C(=O)OCCCC[P+](c3ccccc3)(c3ccccc3)c3ccccc3)CC[C@]3(C)C(=CC[C@@H]4[C@@]5(C)CC[C@H](OC(=O)C(Cl)Cl)C(C)(C)[C@@H]5CC[C@]43C)[C@H]12` the figure was -83.8% (active); with `O=C1NC(c2ccc(F)cc2)N=C2C(c3ccccc3)=NOC12` (stereo not given), 112%.

Take `Nc1ccc(C2=NN(C(=O)c3cc(-c4ccc(Cl)cc4)nc4ccccc34)C(c3ccccc3)C2)cc1` (stereo not given): the growth is 18.8%.

Regarding `C=C1C(=O)O[C@H]2[C@H]1CC/C(C=Nc1c(N)cc(C(F)(F)F)cc1Br)=C\CC[C@@]1(C)O[C@@H]21`, the growth is 26.7%. With `NS(=O)(=O)c1ccc(-n2ncc(NC(=O)Nc3ccc(S(=O)(=O)Nc4nccs4)cc3)c2-c2ccccc2)cc1` the figure was 108%; with `O=Cc1[nH]c(Sc2ccccc2)c2ccccc12`, 90.5%. In the case of `CN1CC=C(c2cc(NC(=O)Nc3ccc(Oc4ccnc(NC(=O)C5CC5)c4)c(F)c3)cc(C(F)(F)F)c2)CC1` it was -5.88% (active). In the case of `COc1cc(C2=NN(C=O)C(c3cccc(Nc4ccnc5cc(C(F)(F)F)ccc45)c3)C2)cc(OC)c1OC` (stereo not given) it was 44%; in that of `CCCCc1n(Cc2ccc3ccccc3n2)cc[n+]1Cc1ccc2ccccc2c1`, 7.73% (active); in that of `COc1cc(/C=C/C(=O)c2cccs2)ccc1OCc1ccc(Cl)nc1`, 83.6%. As to `O=C1CC23OC4ON=C(Br)C4C2C(O)c2ccccc2N13` (stereo not given), the growth was 106%. With `NS(=O)(=O)c1ccc(-n2nc(-c3ccccc3)ccc2=O)cc1` the figure was 104%. For `CCC1S/C(=N\N=C(/C)c2ccc[nH]2)N(c2ccccc2)C1=O` (stereo not given), the growth is 104%. In the case of `O=C1CCC23OC(C(O)c4ccccc4N12)C1C(Br)=NOC13` (stereo not given) it was 110%. In the case of `CCCn1c(N)c(C(N)=O)sc1=S` it was 114%.

Take `CC(=O)Oc1ccc(O)cc1`: the growth was 108%. In the case of `c1ccc(Sc2ncccn2)nc1` it was 103%; in that of `Cc1ccc2nc3nc4ccc[nH]c4cc3c2c1`, 53.8%; in that of `CC(=O)c1cnc(-c2ccccc2)nc1CBr`, 98.2%. As to `CC(C)NS(=O)(=O)c1cccc(-c2ccc3c4c(n(CCCN(C)C)c(=O)c3c2)-c2ccccc2C4=O)c1`, the growth was 28.5%. For `O=C1Nc2ccccc2C12C=C(c1ccccc1)Nc1c2c(-c2ccccc2)nn1-c1ccccc1` (stereo not given), the growth was 36.5%. In the case of `COc1cc(NCC(=O)Nc2cc(Nc3ccc(C)cc3)ncn2)c(Cl)c(OC)c1Cl` it was 101%.
